# Reference: article doi:10.1101/2024.03.05.583629
# Target: pT7_6His-AlfaTag-HOXD13 (human, UniProt P35453 263-343)
# Assay: PADIT-seq
# Conditions: dsDNA, one strand shown
# Chain of pT7_6His-AlfaTag-HOXD13 (P35453 263-343): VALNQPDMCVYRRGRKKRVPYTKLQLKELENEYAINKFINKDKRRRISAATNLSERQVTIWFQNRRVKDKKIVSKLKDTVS
row,Sequence,binding signal [log2FC]
1,CTCGAGGATATCAAGATCTGGCCTCGGCCAACTAAAAGGAACCTCTAGCTAGCCGACTCACTATAGGGATAATCGCCCTGAGCAAAGACC,0.0444 ± 0.126
2,CTCGAGGATATCAAGATCTGGCCTCGGCATTTTAGCCGGAACCTCTAGCTAGCCGACTCACTATAGGGATAATCGCCCTGAGCAAAGACC,-0.535 ± 0.111
3,CTCGAGGATATCAAGATCTGGCCTCGGCCGCCCAGTTGGAACCTCTAGCTAGCCGACTCACTATAGGGATAATCGCCCTGAGCAAAGACC,-0.996 ± 0.138
4,CTCGAGGATATCAAGATCTGGCCTCGGCCCACTAAAAGGAACCTCTAGCTAGCCGACTCACTATAGGGATAATCGCCCTGAGCAAAGACC,1.42 ± 0.114
5,CTCGAGGATATCAAGATCTGGCCTCGGCAGCATAAAAGGAACCTCTAGCTAGCCGACTCACTATAGGGATAATCGCCCTGAGCAAAGACC,0.863 ± 0.103
6,CTCGAGGATATCAAGATCTGGCCTCGGCTCACCACGCGGAACCTCTAGCTAGCCGACTCACTATAGGGATAATCGCCCTGAGCAAAGACC,-1.05 ± 0.123
7,CTCGAGGATATCAAGATCTGGCCTCGGCGTTTTACCGGGAACCTCTAGCTAGCCGACTCACTATAGGGATAATCGCCCTGAGCAAAGACC,1.01 ± 0.0969
8,CTCGAGGATATCAAGATCTGGCCTCGGCGTTTTAGGGGGAACCTCTAGCTAGCCGACTCACTATAGGGATAATCGCCCTGAGCAAAGACC,1.59 ± 0.0927
9,CTCGAGGATATCAAGATCTGGCCTCGGCGTTTTAGCGGGAACCTCTAGCTAGCCGACTCACTATAGGGATAATCGCCCTGAGCAAAGACC,-0.00405 ± 0.124
10,CTCGAGGATATCAAGATCTGGCCTCGGCTTAATAAAAGGAACCTCTAGCTAGCCGACTCACTATAGGGATAATCGCCCTGAGCAAAGACC,2.67 ± 0.0794
11,CTCGAGGATATCAAGATCTGGCCTCGGCAATGTAAAAGGAACCTCTAGCTAGCCGACTCACTATAGGGATAATCGCCCTGAGCAAAGACC,0.947 ± 0.0815
12,CTCGAGGATATCAAGATCTGGCCTCGGCCCGGTAAAAGGAACCTCTAGCTAGCCGACTCACTATAGGGATAATCGCCCTGAGCAAAGACC,0.409 ± 0.0951
13,CTCGAGGATATCAAGATCTGGCCTCGGCTTACTAAAAGGAACCTCTAGCTAGCCGACTCACTATAGGGATAATCGCCCTGAGCAAAGACC,0.214 ± 0.111
14,CTCGAGGATATCAAGATCTGGCCTCGGCTGTCTAAAAGGAACCTCTAGCTAGCCGACTCACTATAGGGATAATCGCCCTGAGCAAAGACC,-0.572 ± 0.102
15,CTCGAGGATATCAAGATCTGGCCTCGGCCGCCCATTAGGAACCTCTAGCTAGCCGACTCACTATAGGGATAATCGCCCTGAGCAAAGACC,-0.218 ± 0.102
16,CTCGAGGATATCAAGATCTGGCCTCGGCATCGTAAAAGGAACCTCTAGCTAGCCGACTCACTATAGGGATAATCGCCCTGAGCAAAGACC,2.79 ± 0.0886
17,CTCGAGGATATCAAGATCTGGCCTCGGCGAGGTAAAAGGAACCTCTAGCTAGCCGACTCACTATAGGGATAATCGCCCTGAGCAAAGACC,-0.51 ± 0.0909
18,CTCGAGGATATCAAGATCTGGCCTCGGCGCGCTCGCGGGAACCTCTAGCTAGCCGACTCACTATAGGGATAATCGCCCTGAGCAAAGACC,-1.06 ± 0.163
19,CTCGAGGATATCAAGATCTGGCCTCGGCGATTTAAAAGGAACCTCTAGCTAGCCGACTCACTATAGGGATAATCGCCCTGAGCAAAGACC,2.1 ± 0.071
20,CTCGAGGATATCAAGATCTGGCCTCGGCAGGGTAAAAGGAACCTCTAGCTAGCCGACTCACTATAGGGATAATCGCCCTGAGCAAAGACC,-0.13 ± 0.081

row,Sequence,binding signal [log2FC]
1,CTCGAGGATATCAAGATCTGGCCTCGGCGTTTTATTTGGAACCTCTAGCTAGCCGACTCACTATAGGGATAATCGCCCTGAGCAAAGACC,2.98 ± 0.0869
2,CTCGAGGATATCAAGATCTGGCCTCGGCTGCCTAAAAGGAACCTCTAGCTAGCCGACTCACTATAGGGATAATCGCCCTGAGCAAAGACC,-0.51 ± 0.109
3,CTCGAGGATATCAAGATCTGGCCTCGGCACGTTAAAAGGAACCTCTAGCTAGCCGACTCACTATAGGGATAATCGCCCTGAGCAAAGACC,1.42 ± 0.0726
4,CTCGAGGATATCAAGATCTGGCCTCGGCTTTTTAGGGGGAACCTCTAGCTAGCCGACTCACTATAGGGATAATCGCCCTGAGCAAAGACC,1.5 ± 0.0951
5,CTCGAGGATATCAAGATCTGGCCTCGGCTCAATAAAAGGAACCTCTAGCTAGCCGACTCACTATAGGGATAATCGCCCTGAGCAAAGACC,2.74 ± 0.0786
6,CTCGAGGATATCAAGATCTGGCCTCGGCTGAGTAAAAGGAACCTCTAGCTAGCCGACTCACTATAGGGATAATCGCCCTGAGCAAAGACC,0.229 ± 0.0993
7,CTCGAGGATATCAAGATCTGGCCTCGGCTTTTTAGCCGGAACCTCTAGCTAGCCGACTCACTATAGGGATAATCGCCCTGAGCAAAGACC,-0.442 ± 0.12
8,CTCGAGGATATCAAGATCTGGCCTCGGCGTTTTAAAAGGAACCTCTAGCTAGCCGACTCACTATAGGGATAATCGCCCTGAGCAAAGACC,2.44 ± 0.0598
9,CTCGAGGATATCAAGATCTGGCCTCGGCCCGTTAAAAGGAACCTCTAGCTAGCCGACTCACTATAGGGATAATCGCCCTGAGCAAAGACC,2.37 ± 0.0792
10,CTCGAGGATATCAAGATCTGGCCTCGGCCTTTTAAGCGGAACCTCTAGCTAGCCGACTCACTATAGGGATAATCGCCCTGAGCAAAGACC,0.916 ± 0.0855
11,CTCGAGGATATCAAGATCTGGCCTCGGCCTTTTAATGGGAACCTCTAGCTAGCCGACTCACTATAGGGATAATCGCCCTGAGCAAAGACC,2.57 ± 0.0798
12,CTCGAGGATATCAAGATCTGGCCTCGGCTGATTAAAAGGAACCTCTAGCTAGCCGACTCACTATAGGGATAATCGCCCTGAGCAAAGACC,1.86 ± 0.0796
13,CTCGAGGATATCAAGATCTGGCCTCGGCGCGATGGCGGGAACCTCTAGCTAGCCGACTCACTATAGGGATAATCGCCCTGAGCAAAGACC,-0.944 ± 0.133
14,CTCGAGGATATCAAGATCTGGCCTCGGCCTTTTAACGGGAACCTCTAGCTAGCCGACTCACTATAGGGATAATCGCCCTGAGCAAAGACC,1.98 ± 0.0882
15,CTCGAGGATATCAAGATCTGGCCTCGGCCGCACCCGCGGAACCTCTAGCTAGCCGACTCACTATAGGGATAATCGCCCTGAGCAAAGACC,-1.02 ± 0.126
16,CTCGAGGATATCAAGATCTGGCCTCGGCGCGTACGCGGGAACCTCTAGCTAGCCGACTCACTATAGGGATAATCGCCCTGAGCAAAGACC,-1.05 ± 0.139
17,CTCGAGGATATCAAGATCTGGCCTCGGCAGAGTAAAAGGAACCTCTAGCTAGCCGACTCACTATAGGGATAATCGCCCTGAGCAAAGACC,0.253 ± 0.1
18,CTCGAGGATATCAAGATCTGGCCTCGGCATTTTATGAGGAACCTCTAGCTAGCCGACTCACTATAGGGATAATCGCCCTGAGCAAAGACC,3.3 ± 0.0767
19,CTCGAGGATATCAAGATCTGGCCTCGGCGCATTAAAAGGAACCTCTAGCTAGCCGACTCACTATAGGGATAATCGCCCTGAGCAAAGACC,1.77 ± 0.0683
